Measurements taken from PubChem BioAssay (NCI).
Values joined by “and” are separate entries in the source; they are usually repeats but may differ in a detail not shown here. Equal entries are not always repeated. The panel holds about 83,000 compounds, 20% with a hit somewhere; the sample as a whole holds those more often.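 48-hour exposure, single concentration, 96-well plates; percent growth endpoint where 0 means no net growth. Active: below 10.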 A structure can be active in one record and inactive in another. Active and inactive are the calls of the source.

Each compound was assayed on A549/ATCC NSCLC (assay: NCI-60 one-dose screen, 48 h (100 = growth as untreated, 0 = no growth, -100 = all killed)). Settings: 10 µM unless noted.
Experimental: Growth inhibition of the A549/ATCC human Non-Small Cell Lung tumor cell line is measured as a screen for anti-cancer activity. Cells are grown in 96 well plates and exposed to the test compound for 48 hours. Compounds are tested at a single concentration, which is 10^-5 M for most compounds. The reported endpoint is percent growth (GI% or GIPRCNT), where numbers from 0 - 100% represent growth inhibition, and numbers from -100% - 0 represent cell death. For example, a value of 40 represents 60% growth inhibition. A value of 0 means no net growth occurred over the course of the experiment. A value of -40 indicates 40% of cells at the beginning of the experiment died by the end of the experiment. A value of -100 means all cells are dead at the end of the experiment.
NCI-60 Human Tumor Cell Lines Screen was performed using the standard one-dose NCI protocol, which is described in more detail at https://dtp.cancer.gov/discovery_development/nci-60/default.htm.
Compounds with GIPRCNT values below 10 were considered active. Activity score was based on GIPRCNT using the following formula: […]
Score is 0 for GIPRCNT values of 100 or above, 50 for GIPRCNT values of 0, and 100 for GIPRCNT values of -100.

| SMILES | growth |
| --- | --- |
| COc1ccc(NC(=S)Nc2ccccn2)cc1 | 101% (inactive) |
| Nc1cc2c(cc1N)-c1ccccc1C2 | 90.9% (inactive) and 90.4% (inactive) |
| CC(=O)Nc1ccc2cc3ccc(NC(C)=O)cc3nc2c1 | 107% (inactive) and 115% (inactive) |
| CCc1c(CC(=O)O)c2cc(C)ccc2n1Cc1ccc(Cl)cc1 | 89.1% (inactive) and 87.3% (inactive) |
| Cn1c(=O)c2[nH]c(CCCCCCCCc3nc4ccccc4[nH]3)nc2n(C)c1=O | 67.4% (inactive) and 70.1% (inactive) |
| Cc1ccc(S(=O)(=O)NCN2C(=O)c3ccccc3C2=O)cc1 | 99% (inactive) |
| CNC(=O)c1ccc(C)c(-n2c(C)cc(OCc3ccc(F)cc3F)c(Br)c2=O)c1 | 63.4% (inactive) and 63.2% (inactive) |
| O=C1C2=C(C(=O)c3ccccc31)C(O)(S(=O)(=O)O)C(O)(S(=O)(=O)O)C1N=CC=CC21 (stereo not given) | 35.8% (inactive) and 22.1% (inactive) |
| ClC/C=C/CSc1ncnc2nc[nH]c12 | 101% (inactive) and 104% (inactive) |
| CN(C)c1ccc2nc3ccc(=[N+](C)C)cc-3sc2c1 | 3.7% (active) and 3.9% (active) and 14.7% (inactive) |
| OC1CCC(Oc2cccc3cnc(Nc4ccc5nc[nH]c5c4)nc23)CC1 (stereo not given) | -9.62% (active) and 28.9% (inactive) |
| CCN(CC)CCOc1ccc2c(c1)C(=O)c1cc(OCCN(CC)CC)ccc1-2 | 55.8% (inactive) and 50.6% (inactive) |
| Cc1ccc2nc3c(nc2c1)-c1cccc2cccc-3c12 | 74.4% (inactive) |
| O=C(Nc1ccc(Br)cc1)c1cc(Br)ccc1O | 14.8% (inactive) and 14.7% (inactive) |
| NS(=O)(=O)c1cc2c(cc1Cl)NC(C(Cl)Cl)NS2(=O)=O (stereo not given) | 80.9% (inactive) and 106% (inactive) |
| COc1ccccc1NC(=O)OCC#CCOC(=O)Nc1ccccc1OC | 101% (inactive) and 87% (inactive) |
| CN1CCN(CCC=C2c3ccccc3Sc3ccc(S(=O)(=O)N(C)C)cc32)CC1 | 69.3% (inactive) and 79.6% (inactive) |
| CCN(CC)CCNc1cc(-c2cccc(OC(F)(F)F)c2)nc2ccc(N3CCCC3)cc12 | 55% (inactive) and 3.66% (active) and 29.9% (inactive) |
| OC(CSc1ccccc1)CN1CCN(c2cccc(Cl)c2)CC1 (stereo not given) | 101% (inactive) and 98.4% (inactive) |
| O=C(O)c1cc(C(=O)O)cc([N+](=O)[O-])c1 | 106% (inactive) |

| SMILES | growth |
| --- | --- |
| Cc1ccc(NCSc2ccc(Cl)cc2)cc1 | 62% (inactive) and 63.7% (inactive) |
| Cc1cc(=O)[nH]c(O)c1C#N | 102% (inactive) and 95.3% (inactive) |
| COc1cc(Nc2nc3ccccc3nc2NS(=O)(=O)c2ccc(NC(=O)c3ccc(C)c(OC)c3)cc2)cc(OC)c1 | 50.2% (inactive) and -9.71% (active) |
| CNc1cc(-c2cccc(OC(F)(F)F)c2)nc2ccc(N3CCCC3)cc12 | -34.3% (active) and 9.17% (active) and 15.2% (inactive) |
| O=c1c2ccccc2nc2n1Cc1nc3ccccc3c(=O)n1C2 | 102% (inactive) and 100% (inactive) |
| CC(C)Oc1ccc2cc(-c3nn(CC4CCNCC4)c4ncnc(N)c34)ccc2c1 | 80.1% (inactive) and 16.9% (inactive) |
| O=[N+]([O-])c1ccc(Oc2ccccc2)cc1 | 104% (inactive) and 89.5% (inactive) |
| O=C(CCl)c1ccc2c(c1)Nc1ccccc1S2 | 100% (inactive) and 106% (inactive) |
| CCOc1ccc2cc(-c3nn(CC4CCN(C)CC4)c4ncnc(N)c34)ccc2c1 | 78.3% (inactive) and 60.1% (inactive) |
| CCOc1ccc2nc3cc(N)ccc3c(N)c2c1 | 77.6% (inactive) and 77.2% (inactive) |
| N#CCCOc1ccccc1 | 96.7% (inactive) |
| O=C(/C=C\c1ccnc2ccccc12)c1ccc([N+](=O)[O-])cc1 | 91.5% (inactive) and 78.3% (inactive) |
| CCN(CC)C(=O)c1cccnc1 | 102% (inactive) |
| CC(=O)Nc1ccc(O)cc1 | 96.9% (inactive) and 122% (inactive) and 108% (inactive) |
| O=C(c1ccc(Cl)cc1)C(NCCO)c1ccc(Cl)cc1 (stereo not given) | 96.8% (inactive) and 93.8% (inactive) |
| CCN(CC)CCC(CNc1ccnc2cc(Cl)ccc12)c1ccc(OC)cc1 (stereo not given) | 78.9% (inactive) and 88.3% (inactive) |
| COC(=O)/C=C/c1cc(O)c2c(c1)C(C(=O)OC)C(c1ccc(O)c(O)c1)O2 (stereo not given) | 31.5% (inactive) and 20.3% (inactive) |
| Nc1cc(-c2cccc(OC(F)(F)F)c2)nc2ccc(N3CCCC3)cc12 | 15.1% (inactive) and 18.4% (inactive) and 13.8% (inactive) |
| Oc1c(CN2CCCCC2)ccc2cccnc12 | 43.6% (inactive) and 36% (inactive) |
| O=C(CCc1ccc(O)cc1)N/N=C/c1cc(Br)ccc1O | 47.6% (inactive) |
